Results as given in PubChem BioAssay (EPA / NIEHS).
Where “and” joins values, the source holds several entries; their conditions need not be identical. Equal entries are not always repeated. The source holds several records for some structures; these can differ, active in one and inactive in another. Calls of active or inactive are those of the source. The calls were made as follows: active = hit-call score of the fitted dose curve at least 0.9, where 1 is the maximum; inactive = score below 0.9.

What was measured:
[1] = ATG_E_Box_CIS: Attagene CIS-FACTORIAL HepG2 Assay for human Enhancer Box (E-box) (AID 2282936); details: HepG2 E-box cis-reporter transcription, actives raise or lower the signal
Summary of the method: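 Cells: HepG2 (human liver), transient MRTU transfection. Exposure 24 h. RNA → oligo(dT) RT → PCR → 6-FAM label → HpaI → CE. Activity fitted both directions relative to DMSO.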

[2] = ATG_M_61_CIS: Attagene CIS-FACTORIAL HepG2 Assay for M61 Transcription Factor (Internal Marker) (AID 2282937); details: HepG2 Attagene CIS-FACTORIAL M61 internal marker reporter; actives raise or lower the signal
Summary of the method: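 HepG2 cells transiently transfected with multiplexed cis-promoter reporter units reporting endogenous transcription factor activity, measured 24 h after dosing. Reporter mRNA quantified by RT-PCR and capillary electrophoresis; bidirectional fit against DMSO baseline.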

[3] = ATG_EGR_CIS: Attagene CIS-FACTORIAL HepG2 Assay for human Early Growth Response 1 (EGR1) (AID 2282938); details: HepG2 Attagene CIS-FACTORIAL EGR reporter mRNA; actives raise or lower the signal
Summary of the method: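 HepG2 cells transiently transfected with cis-element-driven multiplexed reporter units, dosed for 24 h. EGR1-element reporter mRNA quantified by RT-PCR, 6-FAM labelling, HpaI digestion and capillary electrophoresis; bidirectional fit versus DMSO.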

[4] = ATG_M_19_CIS: Attagene CIS-FACTORIAL HepG2 Assay for M19 Transcription Factor (Internal Marker) (AID 2282939); details: HepG2 Attagene CIS-FACTORIAL M19 internal marker reporter; actives raise or lower the signal
Summary of the method: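 Internal marker readout, fitted in both directions against DMSO, from HepG2 cells carrying transfected cis-element reporter constructs; RT-PCR and capillary electrophoresis of reporter mRNA after 24 h exposure.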

[5] = ATG_ERE_CIS: Attagene CIS-FACTORIAL HepG2 Assay for Estrogen Response Element (ERE) (AID 2282940); details: HepG2 ERE cis-reporter, Attagene RNA transcript; actives raise or lower the signal
Summary of the method: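 After 24 h compound treatment, RNA from transfected HepG2 cells was reverse-transcribed, reporter cDNA PCR-amplified, FAM-labelled, HpaI-cut and resolved by capillary electrophoresis. ERE-driven cis reporter transcripts reflect endogenous factors; gain or loss scored against DMSO.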

[6] = ATG_Ets_CIS: Attagene CIS-FACTORIAL HepG2 Assay for human Erythroblast Transformation Specific (ETS) (AID 2282941); details: HepG2 ETS cis-reporter transcription, actives raise or lower the signal
Summary of the method: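 HepG2 cells transfected with multiple cis-regulated reporter units measuring endogenous ETS-driven transcription, 24 h after dosing. Reporter mRNA quantified by RT-PCR with capillary electrophoresis; bidirectional fit relative to DMSO.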

[7] = molecular target: Hepatocyte nuclear factor 3-beta (Homo sapiens) (UniProt Q9Y261); assay: ATG_FoxA2_CIS: Attagene CIS-FACTORIAL HepG2 Assay for human Forkhead box A2 (FOXA2) (AID 2282942); details: HepG2 cis-reporter transcription factor activity, 24 h; actives raise or lower the signal
Summary of the method: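 HepG2 transiently transfected with a multiplexed cis-promoter reporter library read endogenous FOXA2 activity. After 24 h compound exposure, reporter mRNA was quantified by RT-PCR, HpaI digestion and capillary electrophoresis. Bidirectional fit against DMSO.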

[8] = ATG_FoxO_CIS: Attagene CIS-FACTORIAL HepG2 Assay for human Forkhead box O (FoxO) (AID 2282943); details: HepG2 Attagene cis-reporter, FoxO element, mRNA; actives raise or lower the signal
Summary of the method: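 Human hepatoma HepG2 cells carry transiently introduced reporter transcription units controlled by cis promoter elements. Chemical treatment lasted 24 h, and mRNA signal was compared with DMSO.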

[9] = ATG_GATA_CIS: Attagene CIS-FACTORIAL HepG2 Assay for human GATA Binding Protein (AID 2282944); details: HepG2 GATA cis-element reporter, Attagene multiplex mRNA; actives raise or lower the signal
Summary of the method: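 Reporter transcripts from a GATA cis-regulated unit, among multiplexed reporters in transfected HepG2 cells, were measured by RT-PCR with capillary electrophoresis after 24 h dosing. Induction or loss scored relative to DMSO.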

[10] = ATG_GLI_CIS: Attagene CIS-FACTORIAL HepG2 Assay for human Zinc Finger Protein GLI1 (AID 2282945); details: HepG2, Attagene cis-factorial reporter mRNA, GLI element; actives raise or lower the signal
Summary of the method: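 Bidirectional curve fits relative to DMSO, using reporter mRNA levels from RT-PCR plus capillary electrophoresis. Cells were HepG2 transiently carrying cis-regulated reporter constructs, harvested 24 h after dosing.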

[11] = ATG_GRE_CIS: Attagene CIS-FACTORIAL HepG2 Assay for human Glucocorticoid Response Elements (GRE) (AID 2282947); details: HepG2 GRE cis-reporter, Attagene multiplex mRNA; actives raise or lower the signal
Summary of the method: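 Transient MRTU transfection of human HepG2 liver cells; cis-regulated reporters report endogenous factors. 24 h dosing → RNA isolation → RT-PCR → 6-FAM primer extension → HpaI cut → CE fragment analysis. Bidirectional fit, DMSO negative control.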

[12] = ATG_ISRE_CIS: Attagene CIS-FACTORIAL HepG2 Assay for human Interferon Regulatory Factor 1 (IRF1) binding to an Interferon-Stimulated Response Element (ISRE) (AID 2282948); details: HepG2 ISRE cis-reporter (Attagene), mRNA transcription readout; actives raise or lower the signal
Summary of the method: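 Transiently transfected HepG2 cells carrying cis-element reporter units, dosed 24 hours. Reporter mRNA quantified by RT-PCR, fluorescent primer extension, HpaI digestion and capillary electrophoresis. Bidirectional fitting relative to DMSO.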

[13] = ATG_M_32_CIS: Attagene CIS-FACTORIAL HepG2 Assay for M32 Transcription Factor (Internal Marker) (AID 2282949); details: HepG2 Attagene cis-factorial M32 reporter, mRNA; actives raise or lower the signal;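 also: background control marker of the multiplexed CIS panel rather than a real target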
Summary of the method: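 HepG2 cells transiently transfected with multiplexed cis-regulated reporter units, dosed 24 h. Reporter mRNA quantified by RT-PCR, 6-FAM labelling, HpaI digestion and capillary electrophoresis; bidirectional fit vs DMSO.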

[14] = ATG_M_06_CIS: Attagene CIS-FACTORIAL HepG2 Assay for M06 Transcription Factor (Internal Marker) (AID 2282950); details: HepG2 Attagene CIS-FACTORIAL M06 internal marker reporter; actives raise or lower the signal
Summary of the method: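 Serves as a background control readout. Transfected HepG2 exposed to compounds for 24 h, then reporter transcripts quantified by fluorescent RT-PCR and capillary electrophoresis. Both directions fitted against DMSO baseline.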

[15] = molecular target: Hypoxia-inducible factor 1-alpha (Homo sapiens) (UniProt Q16665); assay: ATG_HIF1a_CIS: Attagene CIS-FACTORIAL HepG2 Assay for human Hypoxia Inducible Factor 1 (HIF1A) (AID 2282951); details: HepG2 Attagene cis-factorial HIF1a reporter transcription; actives raise or lower the signal
Summary of the method: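 HepG2 cells transiently transfected with multiple cis-regulated reporter transcription units measure endogenous transcription factor activity. After 24 h exposure, reporter mRNA is quantified by RT-PCR with 6-FAM labelling, HpaI digestion and capillary electrophoresis. Bidirectional fitting against DMSO.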

[16] = molecular target: Hepatocyte nuclear factor 6 (Homo sapiens) (UniProt Q9UBC0); assay: ATG_HNF6_CIS: Attagene CIS-FACTORIAL HepG2 Assay for human Hepatocyte Nuclear Factor 6 (HNF6) (AID 2282952); details: HepG2 Attagene cis-factorial HNF6 reporter transcription; actives raise or lower the signal
Summary of the method: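 Multiplexed mRNA reporter assay in transfected HepG2; 24 h dosing; RT-PCR plus capillary electrophoresis fluorescence; DMSO-referenced bidirectional curve fitting.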

[17] = molecular target: Heat shock factor protein 1 (Homo sapiens) (UniProt Q00613); assay: ATG_HSE_CIS: Attagene CIS-FACTORIAL HepG2 Assay for human Heat Shock Transcription Factor 1 (HSE) (AID 2282953); details: HepG2 HSE cis-reporter, Attagene RNA transcription; actives raise or lower the signal
Summary of the method: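 Endogenous transcription factor activity in transiently transfected HepG2, read as reporter mRNA by RT-PCR with fluorescent capillary electrophoresis after 24 h. Gain or loss of signal fitted versus DMSO baseline.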

[18] = ATG_MRE_CIS: Attagene CIS-FACTORIAL HepG2 Assay for human Metal Responsive Element (MRE) (AID 2282954); details: HepG2 MRE cis-reporter transcription, Attagene multiplex; actives raise or lower the signal
Summary of the method: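 Transient MRTU transfection of HepG2 (FuGene 6); 24 h dosing; total RNA → oligo(dT) RT, PCR, 6-FAM primer extension, HpaI cut, CE. Bidirectional fit vs DMSO.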

[19] = ATG_PBREM_CIS: Attagene CIS-FACTORIAL HepG2 Assay for human Phenobarbital-responsive Enhancer Module (PBREM) (AID 2282955); details: HepG2 PBREM cis-reporter, Attagene multiplexed transcription; actives raise or lower the signal
Summary of the method: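 HepG2 cells transiently transfected with multiple cis-regulated reporter units measure endogenous transcription factor activity; 24 h compound exposure. Reporter mRNA quantified by RT-PCR, fluorescent labelling, HpaI digestion and capillary electrophoresis; bidirectional fit versus DMSO.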

[20] = molecular target: Paired box protein Pax-6 (Homo sapiens) (UniProt P26367); assay: ATG_Pax6_CIS: Attagene CIS-FACTORIAL HepG2 Assay for human Paired Box 6 (PAX6) (AID 2282956); details: HepG2 CIS-FACTORIAL PAX6 reporter transcription, RNA readout; actives raise or lower the signal
Summary of the method: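 HepG2 cells transiently transfected with cis-promoter-driven multiplexed reporter units sensing endogenous transcription factor activity; 24 h chemical exposure. Reporter mRNA quantified by RT-PCR, 6-FAM labelling, HpaI digestion and capillary electrophoresis; bidirectional fit versus DMSO baseline.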

Measured: AC50

Heat shock factor protein 1 (Homo sapiens), sequence (Q00613 whole entry, looked up): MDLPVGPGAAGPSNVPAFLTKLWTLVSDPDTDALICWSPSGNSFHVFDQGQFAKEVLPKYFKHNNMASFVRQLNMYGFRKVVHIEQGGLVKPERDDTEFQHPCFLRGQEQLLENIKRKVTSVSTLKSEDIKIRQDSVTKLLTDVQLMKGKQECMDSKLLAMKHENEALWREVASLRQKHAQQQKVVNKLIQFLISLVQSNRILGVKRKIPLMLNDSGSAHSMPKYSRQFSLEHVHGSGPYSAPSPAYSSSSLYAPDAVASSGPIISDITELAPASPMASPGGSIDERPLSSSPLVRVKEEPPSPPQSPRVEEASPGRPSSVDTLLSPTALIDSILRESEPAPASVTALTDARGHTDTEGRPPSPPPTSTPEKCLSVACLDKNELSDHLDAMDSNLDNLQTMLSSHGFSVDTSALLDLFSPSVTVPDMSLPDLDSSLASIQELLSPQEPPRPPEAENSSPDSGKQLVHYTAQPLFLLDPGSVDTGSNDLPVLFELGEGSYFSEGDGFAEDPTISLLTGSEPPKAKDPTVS
Hepatocyte nuclear factor 6 (Homo sapiens), sequence (Q9UBC0 whole entry, looked up): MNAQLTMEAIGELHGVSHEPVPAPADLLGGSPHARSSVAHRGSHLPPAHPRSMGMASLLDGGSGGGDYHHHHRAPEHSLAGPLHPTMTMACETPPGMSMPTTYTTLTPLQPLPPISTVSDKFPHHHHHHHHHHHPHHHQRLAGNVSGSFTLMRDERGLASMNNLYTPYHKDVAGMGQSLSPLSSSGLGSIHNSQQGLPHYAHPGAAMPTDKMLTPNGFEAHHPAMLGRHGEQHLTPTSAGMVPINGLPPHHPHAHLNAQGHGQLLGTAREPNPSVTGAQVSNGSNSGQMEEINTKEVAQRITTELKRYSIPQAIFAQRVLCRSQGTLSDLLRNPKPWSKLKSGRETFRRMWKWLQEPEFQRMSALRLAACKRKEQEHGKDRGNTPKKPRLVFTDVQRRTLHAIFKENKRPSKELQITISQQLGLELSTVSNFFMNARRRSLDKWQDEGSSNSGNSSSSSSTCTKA
Hepatocyte nuclear factor 3-beta (Homo sapiens), sequence (Q9Y261 whole entry, looked up): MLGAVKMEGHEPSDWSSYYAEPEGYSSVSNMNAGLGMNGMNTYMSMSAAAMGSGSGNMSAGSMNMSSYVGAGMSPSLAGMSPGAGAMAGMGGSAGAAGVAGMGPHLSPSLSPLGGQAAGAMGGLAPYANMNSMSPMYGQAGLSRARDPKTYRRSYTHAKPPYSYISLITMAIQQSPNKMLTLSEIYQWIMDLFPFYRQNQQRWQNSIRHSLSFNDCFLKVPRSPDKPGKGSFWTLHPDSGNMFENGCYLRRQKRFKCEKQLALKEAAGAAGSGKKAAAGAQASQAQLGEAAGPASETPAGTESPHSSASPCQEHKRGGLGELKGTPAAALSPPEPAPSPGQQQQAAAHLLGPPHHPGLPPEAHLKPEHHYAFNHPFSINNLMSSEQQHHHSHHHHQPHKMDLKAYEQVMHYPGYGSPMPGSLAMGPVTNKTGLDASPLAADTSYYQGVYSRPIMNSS
Hypoxia-inducible factor 1-alpha (Homo sapiens), sequence (Q16665 whole entry, looked up): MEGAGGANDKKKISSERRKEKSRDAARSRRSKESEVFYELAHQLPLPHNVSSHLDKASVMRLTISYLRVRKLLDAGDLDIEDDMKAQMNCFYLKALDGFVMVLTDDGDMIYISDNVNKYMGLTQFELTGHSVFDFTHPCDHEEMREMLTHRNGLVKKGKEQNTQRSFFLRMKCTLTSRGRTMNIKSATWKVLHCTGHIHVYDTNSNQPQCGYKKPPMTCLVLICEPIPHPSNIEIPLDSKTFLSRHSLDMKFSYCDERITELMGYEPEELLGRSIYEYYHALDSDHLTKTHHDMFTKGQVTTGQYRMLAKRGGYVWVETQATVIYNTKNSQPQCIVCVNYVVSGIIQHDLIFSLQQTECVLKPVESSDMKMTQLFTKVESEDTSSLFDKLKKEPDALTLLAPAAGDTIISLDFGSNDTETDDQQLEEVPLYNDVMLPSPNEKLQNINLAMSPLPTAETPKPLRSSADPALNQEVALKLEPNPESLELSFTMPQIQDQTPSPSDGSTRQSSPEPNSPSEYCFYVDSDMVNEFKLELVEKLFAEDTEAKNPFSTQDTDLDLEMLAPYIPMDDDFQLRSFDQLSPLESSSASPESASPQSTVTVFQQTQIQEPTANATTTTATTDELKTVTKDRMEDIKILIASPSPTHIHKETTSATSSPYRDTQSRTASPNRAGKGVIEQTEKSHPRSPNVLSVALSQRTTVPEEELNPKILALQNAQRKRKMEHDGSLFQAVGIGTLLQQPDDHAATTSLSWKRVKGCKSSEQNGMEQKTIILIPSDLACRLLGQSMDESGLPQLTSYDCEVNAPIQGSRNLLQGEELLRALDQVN
Paired box protein Pax-6 (Homo sapiens), sequence (P26367 whole entry, looked up): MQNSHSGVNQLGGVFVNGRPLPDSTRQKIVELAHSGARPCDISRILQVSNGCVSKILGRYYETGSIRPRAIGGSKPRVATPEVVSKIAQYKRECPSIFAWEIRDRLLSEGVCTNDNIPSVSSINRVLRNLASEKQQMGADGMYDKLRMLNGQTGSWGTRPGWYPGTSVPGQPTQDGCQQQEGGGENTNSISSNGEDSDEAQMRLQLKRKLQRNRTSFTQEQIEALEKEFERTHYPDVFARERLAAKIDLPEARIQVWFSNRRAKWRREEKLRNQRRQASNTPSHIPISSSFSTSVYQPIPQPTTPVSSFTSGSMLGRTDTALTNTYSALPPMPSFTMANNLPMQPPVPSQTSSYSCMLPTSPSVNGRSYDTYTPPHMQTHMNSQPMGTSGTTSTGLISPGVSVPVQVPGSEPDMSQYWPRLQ

CCOC(=O)C(O)(c1ccc(Cl)cc1)c1ccc(Cl)cc1
active: [5] 2.98 µM | [15] 0.000836 µM | [18] 11.1 µM
inactive: all other assays above

CC#Cc1cc(C)nc(Nc2ccccc2)n1
active: [1] 140 µM | [3] 67.5 µM | [18] 68.2 µM | [20] 68.1 µM
inactive: all other assays above

Oc1c(Cl)c(Cl)c(Cl)c(Cl)c1Cl
active: [1] 67.8 µM | [3] 29.4 µM and 11.2 µM | [5] 13.4 µM | [6] 21.5 µM | [8] 33.6 µM | [10] 82 µM | [12] 78.7 µM and 51 µM | [15] 3.43 µM and 20.6 µM | [16] 25.9 µM | [17] 31.5 µM and 75.4 µM and 142 µM | [18] 50 µM and 40.9 µM and 78.8 µM | [19] 18.1 µM and 7.11 µM | [20] 50 µM and 14 µM and 34 µM
inactive: [1] | [3] | [4] | [5] | [6] | [7] | [8] | [9] | [10] | [11] | [12] | [13] | [14] | [15] | [16] | [19]

CCC(=O)O[C@H]1CC[C@H]2[C@@H]3CCC4=CC(=O)CC[C@]4(C)[C@H]3CC[C@]12C
active: [3] 100 µM and 77.1 µM and 129 µM | [5] 9.04 nM and 9.14 nM and 8.84 nM | [7] 187 µM | [8] 135 µM and 185 µM | [9] 140 µM | [11] 157 µM | [12] 100 µM and 131 µM | [15] 100 µM and 122 µM | [16] 169 µM and 187 µM | [17] 159 µM [middle of 4 runs] | [18] 136 µM [middle of 4 runs] | [19] 136 µM and 100 µM | [20] 132 µM and 100 µM
inactive: [1] | [4] | [6] | [7] | [8] | [9] | [10] | [11] | [12] | [13] | [14] | [15] | [16] | [19] | [20]

Cc1cccc([N+](=O)[O-])c1
active: [15] 181 µM
not listed: [2] | [19]
inactive: all other assays above

O=C(NC(=O)c1c(F)cccc1F)Nc1cc(Cl)c(OC(F)(F)C(F)F)c(Cl)c1
not listed: [2]
inactive: all other assays above

Cc1ccccc1O
not listed: [2]
inactive: all other assays above

CCCN(CCC)N=O
active: [5] 46.4 µM
not listed: [2]
inactive: all other assays above

O=C(O)C(F)(F)C(F)(F)C(F)(F)C(F)(F)C(F)(F)C(F)(F)C(F)(F)C(F)(F)F
inactive: [1] | [3] | [4] | [6] | [7] | [8] | [9] | [10] | [11] | [12] | [13] | [14] | [15] | [16] | [18] | [20]
active: [3] 150 µM and 50 µM | [5] 39.4 µM and 38.2 µM and 15.2 µM | [12] 150 µM and 46.3 µM | [15] 50 µM | [18] 210 µM and 50 µM | [20] 224 µM and 50 µM

CCC(C)(CC)c1cc(NC(=O)c2c(OC)cccc2OC)on1
active: [15] 8.77 µM | [18] 14.4 µM | [19] 1.43 µM
not listed: [2] | [5] | [11]
inactive: all other assays above
